Where “and” joins values, the source holds several entries; their conditions need not be identical. Identical values can stand only once. Inconclusive results are not listed. A structure can be active in one record and inactive in another. Calls of active or inactive are those of the source. Rule for the calls: active = hit-call score of the fitted dose curve at least 0.9, where 1 is the maximum; inconclusive = response in the unintended direction; inactive = score below 0.9.
Tested on: not listed separately
Test: TOX21_p53_BLA_p3_viability: Viability Assessment in the Tox21 HCT-116 p53 Agonism Beta-lactamase Assay, Phase 3 (AID 2283593);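 note: cells exposed to compound for 16 h before reading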
Outline: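 HCT116 cells, 4000/well, dosed 5 h after plating by pin transfer (217-fold dilution from DMSO stock) and incubated 16 h at 37C, 5% CO2. Viability read as ATP luminescence with CellTiter-Glo after 30 min at room temperature.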

| Compound | outcome |
| --- | --- |
| COC1=CC(=O)O[C@@H](/C=C/c2ccccc2)C1 | inactive |
| CCSCc1ccccc1OC(=O)NC | inactive |
| CNN | inactive |
| Cc1ncc2n1-c1ccc(Cl)cc1C(c1ccccc1F)=NC2 | inactive |
| CN1[C@@H]2CC[C@H]1CC(OC(=O)c1cc(Cl)cc(Cl)c1)C2 (stereo not given in full) | inactive |
| C[N+](C)(C)CCOC(=O)C(O)(c1ccccc1)c1ccccc1 | inactive |
| Clc1ccc(C(Cl)(Cl)Cl)cc1Cl | inactive |
| Cc1nc(N)nc(N)n1 | inactive |
| Cc1cnc[nH]1 | inactive |
| Cc1ccc2c(c1)[C@]13CCCC[C@@H]1[C@H](C2)N(C)CC3 | inactive |
| CCCN(CCCl)c1c([N+](=O)[O-])cc(C(F)(F)F)cc1[N+](=O)[O-] | inactive |
| O=C(O)C(Cl)(Cl)Br | inactive |
| CC(N)=S | inactive |
| C#CC(C)(O)CC (stereo not given) | inactive |
| C=C(C#N)CCC#N | inactive |
| Cc1ccc2c(c1)C1CN(C)CCC1N2 (stereo not given) | inactive |
| COC(=O)C(Cl)C(=O)OC | inactive |
| C[N+]1(C)[C@@H]2CC[C@H]1CC(OC(=O)c1c[nH]c3ccccc13)C2 (stereo not given in full) | inactive |
| C[C@]1(O)CC[C@H]2[C@@H]3CCC4=CC(=O)CC[C@]4(C)[C@@]3(F)[C@@H](O)C[C@@]21C | inactive |
| O=C(C[C@@H]1NCCC[C@H]1O)Cn1cnc2cc(Br)c(Cl)cc2c1=O | inactive |
| Cc1ccc(-c2nc3ccc(C)cn3c2CC(=O)N(C)C)cc1 | inactive |
| Clc1cc(Cl)c(-c2cc(Cl)c(Cl)cc2Cl)cc1Cl | inactive |
| Cn1cc[n+](C)c1 (tested in a mixture with another compound) | inactive |
| CCCCc1ccc(C(=O)O)nc1 | inactive |

Target: Cellular tumor antigen p53 (Homo sapiens) (UniProt P04637)
Sequence (P04637 whole entry, looked up): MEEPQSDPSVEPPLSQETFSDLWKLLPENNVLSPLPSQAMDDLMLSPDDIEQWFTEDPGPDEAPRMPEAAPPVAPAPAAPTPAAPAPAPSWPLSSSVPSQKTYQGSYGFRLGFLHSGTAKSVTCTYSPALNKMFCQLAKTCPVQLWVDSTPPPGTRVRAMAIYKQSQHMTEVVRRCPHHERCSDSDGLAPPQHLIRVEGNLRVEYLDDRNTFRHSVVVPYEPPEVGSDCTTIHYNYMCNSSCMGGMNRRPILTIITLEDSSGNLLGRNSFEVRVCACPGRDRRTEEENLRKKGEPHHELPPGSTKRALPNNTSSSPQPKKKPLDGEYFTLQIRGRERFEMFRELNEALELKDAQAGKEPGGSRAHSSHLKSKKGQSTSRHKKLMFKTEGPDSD
Test: TOX21_p53_BLA_p3_ratio: Tox21 HCT-116 p53 Agonism Beta-lactamase Assay, Ratio, Phase 3 (AID 2283596)
Outline: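 Cells were seeded at 4000/well, rested 5 h at 37C, then dosed with DMSO compound solutions (217-fold dilution) for 16 h. CCF4-AM substrate was loaded for 2 h at room temperature, and the 460/530 nm emission ratio was fitted for gain of signal versus DMSO.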

| Compound | outcome | AC50 |
| --- | --- | --- |
| Clc1cccc(N2CCNCC2)c1 | inactive | – |
| O=[N+]([O-])c1ccc(CCl)cc1 | inactive | – |
| C(COCC1CO1)OCC1CO1 (stereo not given) | inactive | – |
| CC(Cc1ccccc1)NC=O (stereo not given) | inactive | – |
| N#CC(Cl)Cl | inactive | – |
| CCCCCCCCCCCCCCCCn1cc[n+](C)c1 | inactive | 9.54 µM (active) |
| CC(CCc1ccccc1)NC(C)C(O)c1ccc(O)cc1 (stereo not given) | inactive | – |
| CN1CCc2cc(Cl)c(O)cc2[C@H]2c3ccccc3CC[C@@H]21 | inactive | – |
| COc1ccc2c(c1)C13CCCC[C@@H]1C(C2)N(C)CC3 (stereo not given in full) | inactive | – |
| C[C@@H]([C@H](O)c1ccccc1)N(C)C | inactive | – |
| Cc1cc(Cl)ccc1N=CN(C)C | inactive | – |
| CN1CCCC(=C(c2cccs2)c2cccs2)C1 | inactive | – |
| CN(C)CCc1c[nH]c2cccc(O)c12 | inactive | – |
| C[N+]1(C)[C@@H]2CC[C@H]1CC(OC(=O)C(CO)c1ccccc1)C2 (stereo not given in full) | inactive | – |
| [Cl][Sn]([Cl])([Cl])[Cl] | inactive | – |
| CN1C(=O)CN=C(c2ccccc2)c2cc([N+](=O)[O-])ccc21 | inactive | – |

Tested on: not listed separately
Test: TOX21_p53_BLA_p4_viability: Viability Assessment in the Tox21 HCT-116 p53 Agonism Beta-lactamase Assay, Phase 4 (AID 2283597);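 note: hits lower the luminescence signal meaning cytotoxicity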
Outline: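 Cytotoxicity as reduced cellular ATP (CellTiter-Glo luminescence, 30 min room temperature), measured in the same wells following the CCF4 FRET p53 reading. Human HCT-116 cells received compounds in DMSO (217-fold dilution) for 16 h.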

| Compound | outcome |
| --- | --- |
| Clc1cccc(N2CCNCC2)c1 | inactive |
| O=[N+]([O-])c1ccc(CCl)cc1 | inactive |
| C(COCC1CO1)OCC1CO1 (stereo not given) | inactive |
| COC1=CC(=O)O[C@@H](/C=C/c2ccccc2)C1 | inactive |
| CNN | inactive |
| Cc1ncc2n1-c1ccc(Cl)cc1C(c1ccccc1F)=NC2 | inactive |
| CN1[C@@H]2CC[C@H]1CC(OC(=O)c1cc(Cl)cc(Cl)c1)C2 (stereo not given in full) | inactive |
| C[N+](C)(C)CCOC(=O)C(O)(c1ccccc1)c1ccccc1 | inactive |
| Clc1ccc(C(Cl)(Cl)Cl)cc1Cl | inactive |
| CC(Cc1ccccc1)NC=O (stereo not given) | inactive |
| N#CC(Cl)Cl | inactive |
| O=C(O)C(Cl)(Cl)Br | inactive |
| CN1CCc2cc(Cl)c(O)cc2[C@H]2c3ccccc3CC[C@@H]21 | inactive |
| COc1ccc2c(c1)C13CCCC[C@@H]1C(C2)N(C)CC3 (stereo not given in full) | inactive |
| C#CC(C)(O)CC (stereo not given) | inactive |
| COC(=O)C(Cl)C(=O)OC | inactive |
| C[C@@H]([C@H](O)c1ccccc1)N(C)C | inactive |
| Cc1cc(Cl)ccc1N=CN(C)C | inactive |
| C[N+]1(C)[C@@H]2CC[C@H]1CC(OC(=O)c1c[nH]c3ccccc13)C2 (stereo not given in full) | inactive |
| C[C@]1(O)CC[C@H]2[C@@H]3CCC4=CC(=O)CC[C@]4(C)[C@@]3(F)[C@@H](O)C[C@@]21C | inactive |
| CN(C)CCc1c[nH]c2cccc(O)c12 | inactive |
| O=C(C[C@@H]1NCCC[C@H]1O)Cn1cnc2cc(Br)c(Cl)cc2c1=O | inactive |
| Cn1cc[n+](C)c1 (tested in a mixture with another compound) | inactive |
| CCCCc1ccc(C(=O)O)nc1 | inactive |
| [Cl][Sn]([Cl])([Cl])[Cl] | inactive |
| CN1C(=O)CN=C(c2ccccc2)c2cc([N+](=O)[O-])ccc21 | inactive |

Target: Cellular tumor antigen p53 (Homo sapiens) (UniProt P04637)
Test: TOX21_p53_BLA_p5_ratio: Tox21 HCT-116 p53 Agonism Beta-lactamase Assay, Ratio, Phase 5 (AID 2283599)
Outline: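 HCT-116 p53-bla cells (4000/well) plated 5 h, dosed with compound (217-fold DMSO dilution) for 16 h at 37 C; CCF4-AM substrate 2 h at room temperature. Activity is the 460/530 nm emission ratio (405 nm excitation), fitted in gain-of-signal direction versus DMSO.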

| Compound | outcome | AC50 |
| --- | --- | --- |
| Clc1cccc(N2CCNCC2)c1 | inactive | – |
| O=[N+]([O-])c1ccc(CCl)cc1 | inactive | – |
| C(COCC1CO1)OCC1CO1 (stereo not given) | inactive | – |
| Cc1ncc2n1-c1ccc(Cl)cc1C(c1ccccc1F)=NC2 | inactive | – |
| CN1[C@@H]2CC[C@H]1CC(OC(=O)c1cc(Cl)cc(Cl)c1)C2 (stereo not given in full) | inactive | – |
| Clc1ccc(C(Cl)(Cl)Cl)cc1Cl | inactive | – |
| CC(Cc1ccccc1)NC=O (stereo not given) | inactive | – |
| N#CC(Cl)Cl | inactive | – |
| O=C(O)C(Cl)(Cl)Br | inactive | – |
| CCCCCCCCCCCCCCCCn1cc[n+](C)c1 | inactive | 78.3 µM (active) and 41.3 µM (active) |
| CN1CCc2cc(Cl)c(O)cc2[C@H]2c3ccccc3CC[C@@H]21 | inactive | – |
| COc1ccc2c(c1)C13CCCC[C@@H]1C(C2)N(C)CC3 (stereo not given in full) | inactive | – |
| C#CC(C)(O)CC (stereo not given) | inactive | – |
| C=C(C#N)CCC#N | inactive | – |
| Cc1ccc2c(c1)C1CN(C)CCC1N2 (stereo not given) | inactive | – |
| C[C@@H]([C@H](O)c1ccccc1)N(C)C | inactive | – |
| Cc1cc(Cl)ccc1N=CN(C)C | inactive | – |
| C[N+]1(C)[C@@H]2CC[C@H]1CC(OC(=O)c1c[nH]c3ccccc13)C2 (stereo not given in full) | inactive | – |
| CN(C)CCc1c[nH]c2cccc(O)c12 | inactive | – |
| Clc1cc(Cl)c(-c2cc(Cl)c(Cl)cc2Cl)cc1Cl | inactive | – |
| [Cl][Sn]([Cl])([Cl])[Cl] | inactive | – |
| CN1C(=O)CN=C(c2ccccc2)c2cc([N+](=O)[O-])ccc21 | inactive | – |

Reference: PubChem BioAssay (EPA / NIEHS)
